Test results taken from PubChem BioAssay AID1159580 (chemical genetic matrix, 2015).
The campaign covered roughly 5,500 compounds. About 2,000 (36%) were called active. Roughly 18% stayed inconclusive and do not appear here. No stated cut-off is given here; in the data, active means normalized growth mostly below about 0.91 (no sharp cut-off); inconclusive means no clear call, values can overlap the other calls; inactive means mostly above about 0.92. Some of the results follow.

Assay: chemical genetic growth profiling, strain panel (AID 1159580);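 further: tested at 20 µM; growth read once vehicle control cultures reached saturation at 30 °C; 1 = growth at the plate median or of vehicle wells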
Settings: S. cerevisiae deletion strains, growth OD

Measured: normalized growth

COc1ccc2c(c1)c(CC(=O)O)c(C)n2Cc1ccc(Cl)cc1
inactive: locus YAL013W, strain DEP1, stronger effect = lower value 0.994 | locus YAL040C, strain CLN3, stronger effect = lower value 0.96 | locus YCL061C, strain MRC1 (second series), stronger effect = lower value 1 | locus YDR150W, strain NUM1, stronger effect = lower value 1.02 | locus YDR363W, strain ESC2, stronger effect = lower value 0.972 | locus YER002W, strain NOP16, stronger effect = lower value 0.999 | locus YGR078C, strain PAC10, stronger effect = lower value 0.981 | locus YGR229C, strain SMI1, stronger effect = lower value 0.941 | locus YMR307W, strain GAS1, stronger effect = lower value 1 | locus YNL175C, strain NOP13, stronger effect = lower value 0.966 | locus YNL197C, strain WHI3, stronger effect = lower value 0.95 | locus YNL224C, strain SQS1, stronger effect = lower value 0.981 | locus YNL322C, strain KRE1, stronger effect = lower value 0.994 | locus YOR083W, strain WHI5 (second series), stronger effect = lower value 0.953 | locus YPL055C, strain LGE1, stronger effect = lower value 0.996 | locus YPL241C, strain CIN2, stronger effect = lower value 0.994
